LAP4-GFP MLPCN: modulators of LAP4-GFP expression in yeast, primary screen, S. cerevisiae, multiplex flow cytometry, MLPCN library | 3 h; median GFP as percent of DMSO wells | GFP response vs DMSO, % at 10 µM | actives 0.34% (n = 320,000);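 active means GFP response vs DMSO above a set limit, about the screen mean plus 3 SD, cut at about 150% in these data; inconclusive means under 70 cell events counted for the yeast strain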
MEP2-GFP yeast: modulators of MEP2-GFP levels in yeast, primary screen, S. cerevisiae, multiplex flow cytometry, MLPCN library; actives 0.51% (n = 330,000); GFP response vs DMSO, % at 10 µM; S. cerevisiae MEP2-GFP strain, 3 h; 100% = DMSO control level;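 active means GFP response versus DMSO above a set limit, roughly screen mean plus 3 SD, cut at about 180% in these data; inconclusive means fewer than 70 cells counted for a yeast strain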;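 further: median GFP fluorescence of the barcode-gated MEP2-GFP cells per well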
AGP1 TOR yeast: modulators of AGP1-GFP expression in yeast TOR pathway, primary screen, cell-based, multiplex flow cytometry, S. cerevisiae, MLPCN library | 3 h; GFP as percent of DMSO wells | GFP response vs DMSO, % at 10 µM | actives 0.02% (n = 320,000) | AID 2066, 2009;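 active means GFP response relative to DMSO above a set limit, near screen average plus 3 SD, cut at about 150% in these data; inconclusive means fewer than 70 cells counted for the yeast strain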;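 further: median GFP channel fluorescence of the gated AGP1 strain per well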
Myeloid diff 2: induction of myeloid progenitor differentiation, primary screen, cell-based, flow cytometry, MLPCN library; ER-HoxA9 myeloid progenitors, lysozyme-GFP differentiation; calls only at 10 µM; AID 624256, 2012; actives 1% (n = 360,000);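 active means normalized GFP-positive differentiation at or above the plate's own cutoff, the solvent-only control mean plus 3 SD; inconclusive means no clear call, values can overlap the other calls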;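 further: cells exposed to compound for four days before flow analysis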
RPL19A-GFP yeast: RPL19A-GFP expression modulators in yeast, primary screen, cell-based, S. cerevisiae, multiplex flow cytometry, MLPCN; S. cerevisiae RPL19A-GFP strain, 3 h; hits give low values; percent response vs DMSO, % at 10 µM; actives 0.3% (n = 330,000);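 active means percent response vs DMSO below 50%; inconclusive means fewer than 70 events counted for the yeast strain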;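 further: median channel GFP fluorescence of the barcoded RPL19A-GFP strain; ratio of sample median GFP to plate DMSO average so 100% = DMSO; lower means less RPL19A-GFP as with rapamycin TOR inhibition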
CIT2 TOR yeast: modulators of CIT2-GFP expression in yeast, primary screen, S. cerevisiae, GFP fusion, multiplex flow cytometry, MLPCN library; S. cerevisiae CIT2-GFP strain, 3 h; 100 means same as DMSO wells; GFP response vs DMSO, % at 10 µM; actives 0.065% (n = 320,000);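 active means GFP response relative to DMSO above a set limit, near the screen mean plus 3 SD, cut at about 150% in these data; inconclusive means Fewer than 70 cells measured for a yeast strain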;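 further: ratio of well median GFP fluorescence to mean of DMSO wells on the plate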
Numbers without * were called inactive; i = inactive; u = inconclusive; x = not tested or not shown; + = active, no number; ! = a repeat was not active; [ ] = remark or other dose. Shown are actives, neighbours in structure and some others; about 1.8% of the full set was active somewhere.

SMILES	LAP4-GFP MLPCN	MEP2-GFP yeast	AGP1 TOR yeast	Myeloid diff 2	RPL19A-GFP yeast	CIT2 TOR yeast
CN(C)NC(=O)C(NC(=O)c1ccccc1)C12CC3CC(CC(C3)C1)C2 (configuration not stated)	80	95	95	+	99	95
CN(C)c1ccc(NC(=O)c2cccc([N+](=O)[O-])c2)c2ccccc12	103	113	106	+	102	102
CS(=O)(=O)Nc1ccc(C(=O)CC(=O)Nc2ccc([N+](=O)[O-])cc2)cc1	96	108	98	i	105	95
O=C(c1ccco1)N1CCN(C(c2coc3ccc(Cl)cc3c2=O)c2nnnn2C2CCCC2)CC1 (configuration not stated)	93	416*[may fluoresce violet]	u	x	20*[may fluoresce violet]	u
Cc1ccc(N(CC(=O)N2CCOCC2)S(C)(=O)=O)cc1Cl	86	97	99	i	101	104
CC(C)=C1C2CCC1C1C(=O)N(c3nc(-c4ccc(C(C)C)cc4)c(C)s3)C(=O)C21 (configuration not stated)	90	100	97	i	100	89
Cn1c(=O)c2c(nc(SCCN3CCCCC3)n2Cc2ccccc2)n(C)c1=O	114	280*[may fluoresce violet]	u	i	23*[may fluoresce violet]	u
CN(C)S(=O)(=O)N1C(=O)c2ccccc2C1=O	x	88	77	i	85	77
Cc1ccc(N=C2NC(=O)/C(=C/C=C/c3ccco3)S2)cc1	103	97	98	i	98	97
Cc1c(NC(=O)[C@@H](NC(=O)c2ccc(Cl)c([N+](=O)[O-])c2)C(C)C)c(=O)n(-c2ccccc2)n1C	103	101	94	i	97	94
O=C1/C(=C\c2ccc(Cl)cc2)CCC1CNc1ccc(Cl)cc1 (configuration not stated)	x	x	x	+	x	x
O=C(O)c1ccc(NS(=O)(=O)c2cc(Cl)sc2Cl)cc1	78	710*[may fluoresce violet]	u	i	41*[may fluoresce violet]	u
Cc1nc(C)c(C(=O)OCC(=O)Nc2ccccc2)s1	104	102	97	i	95	93
CC1CCN(S(=O)(=O)c2ccc(N/N=C(/C#N)C(N)=O)cc2)CC1	93	112	99	i	99	105
CN1CCc2c(sc3c2C(=O)NC(c2ccc(-c4ccc(Cl)cc4)o2)N3)C1 (configuration not stated)	130	121	76	+	98	99
Cc1cc(C(=O)O)c2ccccc2n1	98	103	99	+	99	106
COC(=O)c1cc(C(=O)Nc2cccc(C)n2)cc([N+](=O)[O-])c1	86	225*[may fluoresce violet]	x	x	50	u
CCCc1cc(C(N)=O)c(NC(=O)C2CCCO2)s1 (configuration not stated)	108	105	107	i	104	109
Cc1cc(=O)oc2c(C(=O)/C=C/c3ccccc3)c(O)ccc12	98	90	89	i	91	83
O=C(CCn1c(=O)c2cccn2c2ccc(F)cc21)NCCc1ccccc1	108	108	106	i	101	107
CC1=Nc2ccc(C)cc2/C1=C/c1c(N)n2oc(C)cc2nc1=O	101	104	98	+!	98	98
Cc1ccc2nc3c(cc(C(=O)NCc4ccco4)c(=N)n3C3CCCC3)c(=O)n2c1	u	u	u	i	26*[may fluoresce violet]	u
O=[N+]([O-])c1ccc(Oc2cccc3cccnc23)c(Cl)c1	107	113	107	i	101	99
COc1ccc(CN2CCN(C(=O)c3ccc(S(=O)(=O)N4CCCCCC4)cc3)CC2)cc1	x	x	x	i	x	x
O=C(COC(=O)COc1cccc(C(F)(F)F)c1)NC1CCS(=O)(=O)C1 (configuration not stated)	104	101	101	i	92	98
SMILES	LAP4-GFP MLPCN	MEP2-GFP yeast	AGP1 TOR yeast	Myeloid diff 2	RPL19A-GFP yeast	CIT2 TOR yeast
Cc1ccc2c(c1)c1c3n2CCN=C3CCC1	94	102	109	+	102	110
COc1ccc2nc(NC(=O)CSc3nnnn3C3CCCCC3)sc2c1	102	94	95	i	96	97
Cc1cccc(NC(=O)CN2CCN(C(=O)c3cc(C4CC4)nn3-c3ccccc3)CC2)c1C	x	x	x	+	x	x
Cn1c(=O)cc(SCC(=O)NCC2COc3ccccc3O2)c2ccccc21 (configuration not stated)	78	397*[may fluoresce violet]	22	i	63	u
COc1ccc(-c2nc3ccc(C(=O)NCCCN4CCOCC4)cc3nc2-c2ccc(OC)cc2)cc1	104	97	87	i	103	100
CCN(CC)c1ccc2cc(C(=O)c3cccs3)c(=O)oc2c1	x	x	x	+	x	x
CC(CCCC(C)(C)O)NC(=O)c1ccc(OC2CCN(C(=O)C3CC3)CC2)cc1 (configuration not stated)	104	96	94	i	95	95
CCOc1ccc(CCN2C(=S)N([C@@H](Cc3ccc(O)cc3)CN3CCC[C@@H]3CN3C(=S)NC[C@@H]3CC(C)C)C[C@@H]2Cc2ccc(O)cc2)cc1	x	x	x	+	x	x
O=S1(=O)N=C2CCCCCN2C(c2ccc(F)cc2)N1 (configuration not stated)	105	192*[may fluoresce violet]	u	i	17*[may fluoresce violet]	u
COc1ccc2noc3c2c1C(=O)c1ccccc1-3	147	168	94	+	105	143
CCCCOC(=O)c1nnc(-c2ccccc2)o1	106	110	84	i	103	91
COc1cc(C(=O)O/N=C2\C=CC(=O)C=C2C)cc(OC)c1OC	90	97	96	i	103	99
COc1ccc(S(=O)(=O)NC2CC2)cc1Br	95	108	101	+	100	105
COc1cccc(Nc2nc(C(N)c3ccccc3)cs2)n1 (configuration not stated)	x	x	x	+	x	x
COc1ccc(NC(=O)CSCC(=O)N(C)CC(=O)Nc2cccc3ccccc23)cc1	110	113	113	i	106	104
O=c1ccn([C@@H]2O[C@H](CNCc3ccccc3)[C@@H](O)[C@H]2O)c(=O)[nH]1	x	x	x	i	x	x
O=C(NC1CCCCCC1)c1ccc(N2CCCC2=O)cc1	105	103	104	i	102	104
O=C(CCC(=O)N1CCOc2ccccc21)NC1CCN(Cc2ccccc2)CC1	102	101	99	i	102	102
O=C(CNC(=O)c1ccncc1)N/N=C/c1cccc([N+](=O)[O-])c1	123	156	106	i	122	170*

Compound activity deposited in PubChem by NMMLSC.
